Source: PubChem
rat GALR2 agon – GALR2 (rat) receptor agonism. 16,000 compounds, 0.5% hits. cell-based GALR2 agonist screen. O08726. activation, % at 10 µM; in the data active = activation above about 15%
Target sequence (O08726 whole entry, looked up): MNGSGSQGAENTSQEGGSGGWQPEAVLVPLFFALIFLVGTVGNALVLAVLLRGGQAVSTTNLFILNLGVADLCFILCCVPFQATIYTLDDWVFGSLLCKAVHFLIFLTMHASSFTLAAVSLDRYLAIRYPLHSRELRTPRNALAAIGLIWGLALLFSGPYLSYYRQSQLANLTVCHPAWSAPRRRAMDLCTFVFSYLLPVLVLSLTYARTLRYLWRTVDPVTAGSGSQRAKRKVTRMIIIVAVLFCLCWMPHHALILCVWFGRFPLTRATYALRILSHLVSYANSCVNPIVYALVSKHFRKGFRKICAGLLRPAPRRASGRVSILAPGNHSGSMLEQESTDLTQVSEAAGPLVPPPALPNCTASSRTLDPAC
PME-1 Maybr inh – Maybridge compound blocking human PME-1. Q9Y570. recombinant PME-1, FP-Rh probe fluorescence polarization. inhibition, % at 9 µM. 16,000 compounds, 0.5% hits; in the data active = inhibition above about 30%
KOR antag MB – blocks the human kappa opioid receptor, Maybridge compounds; inhibition, % at 9 µM; 16,000 compounds, 0.4% hits; OPRK1 cells, antagonist mode, fluorescence readout; P41145; in the data active = inhibition above about 50%
TLR4-MyD88 inh – blocks binding of human TLR4 to MyD88; Cell-based TLR4-MyD88 binding inhibition assay; inhibition, % at 10 µM; 16,000 compounds, 0.06% hits; in the data active = inhibition above about 45%
Numbers stand for hits. In the library only some 1.2% were active in any assay of this set; here they are far more common.

For CNC(=O)n1nc(C)c(Cc2csc3ccc(Cl)cc23)c1C the results were rat GALR2 agon inactive, PME-1 Maybr inh 47.8, KOR antag MB inactive and TLR4-MyD88 inh inactive.
Screening O=C(c1ccc2c(c1)CCC2)C1CCC1 returned rat GALR2 agon 46.3, PME-1 Maybr inh inactive and KOR antag MB inactive.
COc1cc(Sc2ccc(Cl)cc2)ccc1[N+](=O)[O-] was read as rat GALR2 agon inactive, PME-1 Maybr inh inactive, KOR antag MB inactive and TLR4-MyD88 inh inactive.
CC(=O)Nc1cc([N+](=O)[O-])ccc1-n1cc(C)c(C(F)(F)F)n1 was read as rat GALR2 agon inactive, PME-1 Maybr inh inactive, KOR antag MB inactive and TLR4-MyD88 inh 49.7.
Screening CC(=O)Oc1ccc(OC(C)=O)c2c1C(=O)c1ccccc1C2=O returned rat GALR2 agon inactive, PME-1 Maybr inh 84.9, KOR antag MB inactive and TLR4-MyD88 inh inactive.
O=c1[nH]cc(C(F)(F)F)c(=O)[nH]1 was read as rat GALR2 agon inactive, PME-1 Maybr inh inactive, KOR antag MB inactive and TLR4-MyD88 inh inactive.
For COC(=O)c1sccc1OS(=O)(=O)c1cc(Cl)cc(Cl)c1 the results were rat GALR2 agon inactive, PME-1 Maybr inh inactive, KOR antag MB inactive and TLR4-MyD88 inh inactive.
For COc1ccc(-c2c(C#N)c(=O)[nH]c3c2c(C)nn3-c2ccccc2)cc1 the results were rat GALR2 agon inactive, PME-1 Maybr inh inactive, KOR antag MB inactive and TLR4-MyD88 inh inactive.
For CNC(=O)NC1CCS(=O)(=O)C1 (stereo not given) the results were rat GALR2 agon inactive, PME-1 Maybr inh inactive, KOR antag MB inactive and TLR4-MyD88 inh inactive.
Screening CC1Cn2c(=O)c3ccccc3c(=O)n2C1 returned rat GALR2 agon inactive, PME-1 Maybr inh inactive, KOR antag MB inactive and TLR4-MyD88 inh inactive.
`O=C1CN(c2ccc(OC(F)(F)F)cc2)C(=O)CN1CC1CC1` gave rat GALR2 agon 43.5, PME-1 Maybr inh inactive, KOR antag MB inactive and TLR4-MyD88 inh inactive.
Screening O=C(O)C1CSC(c2ccc([N+](=O)[O-])s2)N1 (stereo not given) returned rat GALR2 agon inactive, PME-1 Maybr inh inactive, KOR antag MB inactive and TLR4-MyD88 inh inactive.
`OCCCc1[nH]nc(-c2ccc(Cl)cc2)c1Br` gave rat GALR2 agon inactive, PME-1 Maybr inh inactive, KOR antag MB inactive and TLR4-MyD88 inh inactive.
For COc1ccc(C(N)=S)cc1[N+](=O)[O-] the results were rat GALR2 agon inactive, PME-1 Maybr inh inactive, KOR antag MB inactive and TLR4-MyD88 inh inactive.
For Nc1ccc(C(=O)O)c2c(C(=O)O)cccc12 the results were rat GALR2 agon inactive, PME-1 Maybr inh 48.6, KOR antag MB inactive and TLR4-MyD88 inh inactive.
COc1ccc(/C=C(/CC(=O)O)C(=O)O)cc1 was read as rat GALR2 agon inactive, PME-1 Maybr inh inactive, KOR antag MB inactive and TLR4-MyD88 inh inactive.
Screening CCN(CC)c1ccc(/C=C/c2ccc([N+](=O)[O-])cc2C#N)cc1 returned rat GALR2 agon inactive, PME-1 Maybr inh inactive, KOR antag MB 68.8 and TLR4-MyD88 inh inactive.
For CCCCNc1ccc2c3c(cccc13)C(=O)N(CCCC)C2=O the results were rat GALR2 agon inactive, PME-1 Maybr inh inactive, KOR antag MB 89.0 and TLR4-MyD88 inh 55.2.
For COc1cc2c(cc1OC)C(C)N(C(=O)c1sc3ccccc3c1Cl)CC2 (stereo not given) the results were rat GALR2 agon inactive, PME-1 Maybr inh 51.9, KOR antag MB inactive and TLR4-MyD88 inh inactive.
O=C(O)c1cccc2cccc(C(=O)O)c12 was read as rat GALR2 agon inactive, PME-1 Maybr inh inactive, KOR antag MB inactive and TLR4-MyD88 inh inactive.
Screening c1csc(-c2noc(CNC3Cc4ccccc4C3)n2)c1 returned rat GALR2 agon inactive, PME-1 Maybr inh inactive, KOR antag MB inactive and TLR4-MyD88 inh inactive.
For CC(C)(C)OC(=O)N1CCCN(C(=O)c2sc3ccccc3c2Cl)CC1 the results were rat GALR2 agon inactive, PME-1 Maybr inh inactive, KOR antag MB inactive and TLR4-MyD88 inh inactive.
Screening N=C(N)SCc1ccc([N+](=O)[O-])o1 returned rat GALR2 agon inactive, PME-1 Maybr inh inactive, KOR antag MB inactive and TLR4-MyD88 inh inactive.
For CC(=O)c1cc([N+](=O)[O-])c(SCc2ccc(Cl)cc2)s1 the results were rat GALR2 agon inactive, PME-1 Maybr inh 31.9, KOR antag MB inactive and TLR4-MyD88 inh inactive.
For COc1cccc(-c2c3c([nH]c(=O)c2C#N)CCc2cc(OC)ccc2-3)c1 the results were rat GALR2 agon 52.7, PME-1 Maybr inh inactive, KOR antag MB inactive and TLR4-MyD88 inh inactive.
Screening C=CCn1c(-c2sc3nnc(-c4ccccc4)c(-c4ccccc4)c3c2N)n[nH]c1=S returned rat GALR2 agon inactive, PME-1 Maybr inh inactive, KOR antag MB 57.2 and TLR4-MyD88 inh inactive.
O=S1(=O)CCN(Cc2cc3ccccc3s2)CC1 was read as rat GALR2 agon 35.6, PME-1 Maybr inh inactive, KOR antag MB inactive and TLR4-MyD88 inh inactive.
